Laboratory results from PubChem BioAssay (NCATS).
Records with an inconclusive call do not appear. Calls of active or inactive are those of the source. The call rests on the fitted dose curve; in most records, active means well fitted curve in the direction sought with a large enough effect; inconclusive means small, poorly fitted or top-dose-only effect, or another doubt; inactive means no such curve, though single readings can be large; an effect the other way counts as inactive or inconclusive.

How the values were obtained:
[1] = qHTS to identify inhibitors of the type 1 interferon - major histocompatibility complex class I in skeletal muscle: primary screen against the NCATS Pharmaceutical Collection (AID 1347407);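 further: luminescence of HiBiT knocked into endogenous HLA-B as interferon-induced MHC class I level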; further: potency means the concentration at half of the fitted maximal effect
Procedure, shortened: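 Immortalized human myoblasts (C25cl48) with HiBiT knocked into endogenous HLA-B*08:01 were stimulated with 4 ng/ml IFN-beta and treated with compounds (8-point, 1:5, top 46 uM final) for 24 h at 37 C; HiBiT lytic luminescence read.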

[2] = target: Protein phosphatase 1D (Homo sapiens) (UniProt O15297); assay: RapidFire Mass Spectrometry qHTS Assay for Modulators of WT P53-Induced Phosphatase 1 (WIP1) (AID 1347424); further: series mostly up to about 63 µM
Procedure, shortened: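 RapidFire MS readout of dephosphorylated VEPPL-S-QETFS product, with 1 uM isotope-labelled peptide standard. Reaction: 10 nM WIP1, 2 uM phosphopeptide substrate, 5 min, room temperature, after 1 h compound preincubation; stopped with 0.5% formic acid.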

[3] = target: Protein phosphatase 1D (Homo sapiens) (UniProt O15297); assay: Rhodamine-PBP qHTS Assay for Modulators of WT P53-Induced Phosphatase 1 (WIP1) (AID 1347425)
Procedure, shortened: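 Read-out: Rhodamine-PBP fluorescence (ex 525/em 598 nm) for released Pi, read each minute for 11 min after adding 10 uM VEPPL-pS-QETFS; signal taken as f1 minus pre-substrate f0. Enzyme 5 nM WIP1 with 1 hr room-temperature compound preincubation.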

[4] = Primary qHTS for inhibitors of La Crosse Virus (LACV) - induced cell death in SH-SY5Y cells (AID 1508616);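 further: top concentration of the series differs between compounds; higher means more rescue of cells from virus-induced death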
Procedure, shortened: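 SH-SY5Y, 6000 cells/well; cpd via pin tool in DMSO; LACV 0.01 MOI; 6 d 37C 5% CO2; ATPLite, 5 min RT; luminescence normalized to ±virus DMSO controls.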

[5] = target: Calcium and integrin-binding protein 1 (Homo sapiens) (UniProt Q99828); assay: Primary qHTS for Identification of Calcium Integrin Binding Protein 1 (CIB1) Competitor (AID 1508620);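 further: GST tagged CIB1 binding a fluorescein labelled alphaIIb integrin peptide tracer; top concentration of the series differs between compounds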
Procedure, shortened: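 Fluorescence polarization competition: GST-tagged CIB1 (1 uM final) preincubated with compound 15 min at room temperature, then FITC-labelled alphaIIb peptide (100 nM final) added. After 15 min at room temperature, polarization read at Ex 480/Em 540.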

[6] = qHTS to identify inhibitors of the type 1 interferon - major histocompatibility complex class I in skeletal muscle: primary screen against the NCATS Mechanism Interrogation Plate v5.0 (MIPE) Libary (AID 1347411); further: potency means the concentration at half of the fitted maximal effect; nearly all actives have a fitted effect of over 65% in size
Procedure, shortened: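 Seed engineered human myoblasts (HLA-B HiBit) in medium without dexamethasone containing 4 ng/ml IFN-beta; after 1 hr add compound titrations (top 46 uM final). Incubate 24 hrs at 37 C, lyse 10 min with HiBiT reagent, read luminescence.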

Measured: Potency

Chain of Calcium and integrin-binding protein 1 (Homo sapiens) (Q99828 whole entry, looked up): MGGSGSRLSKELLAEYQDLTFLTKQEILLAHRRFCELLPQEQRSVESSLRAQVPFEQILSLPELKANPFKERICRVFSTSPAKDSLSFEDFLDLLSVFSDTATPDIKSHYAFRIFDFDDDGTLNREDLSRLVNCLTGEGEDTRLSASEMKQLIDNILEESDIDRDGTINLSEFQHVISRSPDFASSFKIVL
Chain of Protein phosphatase 1D (Homo sapiens) (O15297 whole entry, looked up): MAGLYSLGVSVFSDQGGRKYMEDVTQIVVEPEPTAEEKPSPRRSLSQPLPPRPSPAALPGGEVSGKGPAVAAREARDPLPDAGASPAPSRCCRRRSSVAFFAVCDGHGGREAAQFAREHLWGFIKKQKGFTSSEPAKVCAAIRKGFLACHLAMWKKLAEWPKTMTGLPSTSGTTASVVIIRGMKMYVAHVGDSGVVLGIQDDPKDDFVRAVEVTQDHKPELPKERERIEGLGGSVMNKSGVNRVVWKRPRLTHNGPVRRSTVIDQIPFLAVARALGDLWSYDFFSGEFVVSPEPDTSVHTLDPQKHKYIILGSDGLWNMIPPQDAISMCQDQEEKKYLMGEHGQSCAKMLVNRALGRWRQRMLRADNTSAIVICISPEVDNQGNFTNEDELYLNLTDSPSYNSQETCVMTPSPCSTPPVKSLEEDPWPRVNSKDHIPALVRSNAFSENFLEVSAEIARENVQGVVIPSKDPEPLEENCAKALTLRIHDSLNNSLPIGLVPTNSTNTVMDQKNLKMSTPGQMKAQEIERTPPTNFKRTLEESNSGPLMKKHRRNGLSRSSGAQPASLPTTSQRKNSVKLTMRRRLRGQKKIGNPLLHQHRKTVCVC

CC1(C)OC[C@@H](COC(=O)CCc2ccc(OC[C@@H](O)CNCCNC(=O)N3CCOCC3)cc2)O1
not listed: [6]
inactive: all other assays above

COc1cccc2c1C(=O)c1c(O)c3c(c(O)c1C2=O)C[C@@](O)(C(=O)CO)C[C@@H]3O[C@H]1C[C@H](N)[C@H](O)[C@H](C)O1
inactive: [2] | [3]
active: [1] 23.6 µM | [6] 0.829 µM

CC(C)(CO)[C@@H](O)C(=O)NCCCO
inactive: [1] | [2] | [3] | [4]

CCOC(=O)[C@H](CCc1ccccc1)N[C@@H](C)C(=O)N1Cc2ccccc2C[C@H]1C(=O)O
not listed: [6]
inactive: all other assays above

CCN(CCCc1ccccc1)CCCc1ccccc1
not listed: [6]
inactive: all other assays above

Cc1cc(=O)n(-c2ccccc2)n1C
not listed: [6]
inactive: all other assays above

O=c1ccc2ccccc2o1
not listed: [6]
inactive: all other assays above

COc1cc(C(=S)N2CCOCC2)cc(OC)c1OC
not listed: [6]
inactive: all other assays above

CN1CCC[C@@H]1c1cccnc1
not listed: [6]
inactive: all other assays above

C[C@@H]1C[C@H]2[C@@H]3CCC4=CC(=O)C=C[C@]4(C)[C@@]3(F)[C@@H](O)C[C@]2(C)[C@H]1C(=O)CO
not listed: [6]
inactive: all other assays above

O=C(OCC(O)CO)c1ccccc1Nc1ccnc2cc(Cl)ccc12 (stereo not drawn)
not listed: [6]
inactive: all other assays above

CCCCCC=CCC=CCCCCCCCC(=O)OCC
not listed: [6]
inactive: all other assays above

COc1c2occc2c(OC)c2c(=O)cc(C)oc12
not listed: [6]
inactive: all other assays above

CC(C)n1nc(-c2cc3cc(O)ccc3[nH]2)c2c(N)ncnc21
active: [1] 4.7 µM
not listed: [6]
inactive: all other assays above

C=C1C[C@H]2[C@@H]3C=C(C)C4=CC(=O)CC[C@]4(C)[C@H]3CC[C@]2(C)[C@@]1(OC(C)=O)C(C)=O
not listed: [6]
inactive: all other assays above

COc1cc(OC)cc(OC)c1
not listed: [6]
inactive: all other assays above

Cc1onc(-c2c(Cl)cccc2Cl)c1C(=O)N[C@@H]1C(=O)N2[C@@H]1SC(C)(C)[C@@H]2C(=O)O
not listed: [6]
inactive: all other assays above

CCN(CC)C(=O)/C(C#N)=C/c1cc(O)c(O)c([N+](=O)[O-])c1
not listed: [6]
inactive: all other assays above

COc1cc2c(cc1OC)C(C(C(=O)N(CCc1ccc(OC)c(OC)c1OC)CCc1ccc(OC)c(OC)c1OC)c1ccccc1)=NCC2 (stereo not drawn)
not listed: [6]
inactive: all other assays above

CC[N+](CC)(CCNC(=O)C(=O)NCC[N+](CC)(CC)Cc1ccccc1Cl)Cc1ccccc1Cl
not listed: [6]
inactive: all other assays above

Cc1c(C(C)C)c(=O)n(-c2ccccc2)n1C
not listed: [6]
inactive: all other assays above

NC(CS)C(=O)O (stereo not drawn)
not listed: [6]
inactive: all other assays above

COc1cccc(OC)c1C(=O)N[C@@H]1C(=O)N2[C@@H]1SC(C)(C)[C@@H]2C(=O)O
not listed: [6]
inactive: all other assays above

C=C1C(=C/C=C2\CCC[C@]3(C)[C@@H]([C@H](C)/C=C/[C@@H](O)C4CC4)CC[C@@H]23)C[C@@H](O)C[C@@H]1O
not listed: [6]
inactive: all other assays above

O=C1OC2(c3ccc(O)cc3Oc3cc(O)ccc32)c2ccccc21
not listed: [6]
inactive: all other assays above

N[C@@H](CCC(=O)N[C@@H](CS)C(=O)NCC(=O)O)C(=O)O
not listed: [6]
inactive: all other assays above

CCC(C(=O)OCCN(CC)CC)c1ccccc1 (stereo not drawn)
not listed: [6]
inactive: all other assays above

C[C@H](O)C(=O)Nc1c(I)c(C(=O)NC(CO)CO)c(I)c(C(=O)NC(CO)CO)c1I
not listed: [6]
inactive: all other assays above

OCc1ccccc1O
not listed: [6]
inactive: all other assays above

COc1cccc(CCc2ccccc2OCC(CN(C)C)OC(=O)CCC(=O)O)c1 (stereo not drawn)
not listed: [6]
inactive: all other assays above

CNCC[C@@H](Oc1ccccc1C)c1ccccc1
not listed: [6]
inactive: all other assays above

COc1cc(N)c(Cl)cc1C(=O)NC1CCN(CCCOc2ccc(F)cc2)CC1OC (stereo not drawn)
not listed: [6]
inactive: all other assays above
